Experimental data from PubChem BioAssay (NCI).
About 79,000 compounds went through this panel and 15% of them were active in at least one assay; those are over-represented in the sample as a whole. A number with no mark means an inactive call. Activity calls are given as the source filed them. Rule as the data show it: active = growth inhibition above about 70%; inactive = the rest.

Assay: NCI Yeast Anticancer Drug Screen. Data for the rad14 strain (AID 159);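 also: 0% = growth of vehicle-treated control cultures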
Details: S. cerevisiae rad14 strain growth inhibition, stronger effect = higher value
Experimental: Growth inhibition of yeast strains with defined genetic alterations is measured as a screen for potential anti-cancer activity. Selected strains with alterations in DNA damage repair or cell cycle control were exposed to compounds and growth inhibition was measured relative to vehicle treated controls. The strain used in this assay is rad14

| Structure (SMILES) | growth inhibition (at 1.2 µM) [%] | growth inhibition (at 3.7 µM) [%] | growth inhibition (at 11.0 µM) [%] | growth inhibition (at 33.0 µM) | growth inhibition (at 100.0 µM) |
| --- | --- | --- | --- | --- | --- |
| c1c(N2CCOCC2)ssc1=[N+]1CCOCC1 | -1 | 0 | 3 | 1% | -2% |
| O=C(O)C1C2c3ccccc3C(c3ccccc32)C1C(=O)O (stereo not given) | -2 | 1 | 0 | -2% | 2% |
| CN(C)CCSC1=Nc2ccc(Cl)cc2C(c2ccccc2Cl)=NC1 | 0 | 4 | 17 | 45% | 75% (active) |
| CCC1(O)C(=O)OCc2c1cc1n(c2=O)Cc2c-1nc1ccccc1c2OC (stereo not given) | 6 | 17 | 15 | 20% | 15% |
| Cc1ccc2c(c1N)C(=O)c1ccccc1C2=O | 3 | 5 | 8 | 9% | 16% |
| C/C(=N\N=C(N)N)C(CN1CCOCC1)C(c1ccccc1)c1c(O)c2ccccc2oc1=O (stereo not given) | 4 | 1 | -2 | 6% | 93% (active) |
| CCNCC(=O)O[C@]1(CC)C(=O)OCc2c1cc1n(c2=O)Cc2cc3ccccc3nc2-1 | 11 | 6 | -1 | 6% | 1% |
| Cc1c2ccccc2cc2ccccc12 | 5 | 21 | 55 | 99% (active) | 99% (active) |
